Reference: PubChem BioAssay (Tox21)
“And” between values parts separate entries of the source, which are not always exact repeats. Equal values may be shown once. Results filed as inconclusive are left out. Where a call stands in place of a potency, no number is given. More than one record can exist for a structure, and the calls need not agree. The source made the active and inactive calls. Unless noted, the call rests on the fitted dose curve; in most records, active means well fitted curve in the direction sought with a large enough effect in the repeat runs; inconclusive means weak or mixed curves; inactive means no such curve, though single readings can be large; an effect the other way counts as inactive or inconclusive.

Key:
[1] = qHTS assay to identify small molecule antagonists of the peroxisome proliferator-activated receptor delta (PPARd) signaling pathway - cell viability counter screen (AID 743213); further: nearly all actives have a fitted effect of over 50% in size
Procedure, shortened: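 CellTiter-Glo was added to PPARd-bla HEK293H wells following 17 h compound treatment in the presence of 300 nM L165041. Luminescence was recorded after 30 min at room temperature.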

[2] = target: Peroxisome proliferator-activated receptor delta (Homo sapiens) (UniProt Q03181); assay: qHTS assay to identify small molecule antagonists of the peroxisome proliferator-activated receptor delta (PPARd) signaling pathway (AID 743215; active means well fitted inhibition curve with a large enough effect in the signal ratio in the repeat runs, not every such curve was filed as active; the % refers to the signal ratio;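 further: cells stimulated with agonist L165041 at 300 nM final during compound exposure; series mostly up to about 62 µM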)
Sequence of Peroxisome proliferator-activated receptor delta (Homo sapiens) (Q03181 whole entry, looked up): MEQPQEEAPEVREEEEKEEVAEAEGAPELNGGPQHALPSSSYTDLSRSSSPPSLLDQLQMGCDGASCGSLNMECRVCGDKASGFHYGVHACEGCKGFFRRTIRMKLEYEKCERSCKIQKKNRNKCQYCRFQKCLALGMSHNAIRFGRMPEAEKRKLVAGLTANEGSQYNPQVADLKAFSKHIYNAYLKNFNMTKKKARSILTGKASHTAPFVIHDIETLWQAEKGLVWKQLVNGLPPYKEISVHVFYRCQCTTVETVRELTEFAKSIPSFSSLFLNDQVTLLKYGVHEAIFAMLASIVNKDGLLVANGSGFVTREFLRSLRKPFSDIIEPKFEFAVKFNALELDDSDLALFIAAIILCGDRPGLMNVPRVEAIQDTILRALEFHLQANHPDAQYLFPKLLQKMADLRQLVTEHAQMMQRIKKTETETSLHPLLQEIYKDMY
Procedure, shortened: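 Read-out is beta-lactamase FRET fluorescence, measured 2 h after substrate addition at room temperature. Beforehand, UAS-bla HEK293H cells carrying the PPARd reporter were exposed to compounds with L165041 at 300 nM final for 17 h at 37 C.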

[3] = target: Bile acid receptor (Homo sapiens) (UniProt Q96RI1); assay: qHTS assay to identify small molecule antagonists of the farnesoid-X-receptor (FXR) signaling pathway (AID 743217; active means well fitted inhibition curve with a large enough effect in the signal ratio in the repeat runs, not every such curve was filed as active; the % refers to the signal ratio)
Sequence of Bile acid receptor (Homo sapiens) (Q96RI1 whole entry, looked up): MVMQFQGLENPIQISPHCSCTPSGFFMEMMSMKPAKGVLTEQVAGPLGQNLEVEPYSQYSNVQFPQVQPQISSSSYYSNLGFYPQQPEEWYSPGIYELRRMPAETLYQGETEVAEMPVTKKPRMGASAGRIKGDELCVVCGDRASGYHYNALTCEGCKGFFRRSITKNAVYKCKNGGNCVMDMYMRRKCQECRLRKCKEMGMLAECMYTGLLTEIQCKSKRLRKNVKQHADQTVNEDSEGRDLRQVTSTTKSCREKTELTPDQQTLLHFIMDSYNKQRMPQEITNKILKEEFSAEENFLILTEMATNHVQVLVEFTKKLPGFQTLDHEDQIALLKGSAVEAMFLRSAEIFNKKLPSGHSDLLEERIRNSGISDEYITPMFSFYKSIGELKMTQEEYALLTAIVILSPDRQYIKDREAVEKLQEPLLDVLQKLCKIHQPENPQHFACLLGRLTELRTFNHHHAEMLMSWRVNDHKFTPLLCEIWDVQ
Procedure, shortened: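 HEK 293T FXR-UAS-bla, 5000 cells/well; compound + CDCA 50 uM final; 16 h, 37 °C; B/G FRET substrate 2 h RT; fluorescence.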

[4] = qHTS assay to identify small molecule agonists of the farnesoid-X-receptor (FXR) signaling pathway - cell viability counter screen (AID 743218); further: nearly all actives have a fitted effect of over 45% in size; further: potency means the concentration at half of the fitted maximal effect
Procedure, shortened: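 HEK 293T FXR-bla cells; 5 h pre-incubation, 16 h compound exposure at 37 C; LiveBLAzer substrate 2 h RT, then CellTiter-Glo 30 min RT, luminescence.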

[5] = target: Bile acid receptor (Homo sapiens) (UniProt Q96RI1); assay: qHTS assay to identify small molecule agonists of the farnesoid-X-receptor (FXR) signaling pathway (AID 743220; active means well fitted activation curve with a large enough effect in the signal ratio in the repeat runs, not every such curve was filed as active; the % refers to the signal ratio)
Procedure, shortened: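 Beta-lactamase reporter under UAS control in GeneBLAzer FXR HEK 293T cells (5000/well) measured with LiveBLAzer FRET substrate after 2 h at room temperature. Compound exposure lasted 16 h at 37C.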

[6] = qHTS assay to identify small molecule antagonists of the farnesoid-X-receptor (FXR) signaling pathway - cell viability counter screen (AID 743221; active means well fitted cell-killing curve with a large enough effect in the repeat runs, not every such curve was filed as active; further: nearly all actives have a fitted effect of over 50% in size)
Procedure, shortened: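 Luminescence from CellTiter-Glo measures cytotoxicity in GeneBLAzer FXR-UAS-bla HEK 293T cells. Cells were exposed to compounds with 50 uM chenodeoxycholic acid (final) for 16 h at 37 C, in wells also used for the reporter readout.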

[7] = target: Vitamin D3 receptor (Homo sapiens) (UniProt P11473); assay: qHTS assay to identify small molecule agonists of the vitamin D receptor (VDR) signaling pathway (AID 743222; calls by dose curve)
Sequence of Vitamin D3 receptor (Homo sapiens) (P11473 whole entry, looked up): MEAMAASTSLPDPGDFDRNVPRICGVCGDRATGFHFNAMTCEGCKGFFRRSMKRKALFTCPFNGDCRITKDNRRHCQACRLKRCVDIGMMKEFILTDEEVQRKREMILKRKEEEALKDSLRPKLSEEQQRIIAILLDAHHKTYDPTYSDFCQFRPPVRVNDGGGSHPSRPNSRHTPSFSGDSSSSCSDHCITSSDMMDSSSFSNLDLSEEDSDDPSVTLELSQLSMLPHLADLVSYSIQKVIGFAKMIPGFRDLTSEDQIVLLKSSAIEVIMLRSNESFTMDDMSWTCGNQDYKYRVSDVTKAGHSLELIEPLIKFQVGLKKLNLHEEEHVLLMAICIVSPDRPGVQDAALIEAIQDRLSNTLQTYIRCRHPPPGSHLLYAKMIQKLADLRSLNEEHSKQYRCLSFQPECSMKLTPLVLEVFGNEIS
Procedure, shortened: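 VDR-bla cells, 2,000/well; 4 h preincubation 37C; cpd (DMSO) 16 h; LiveBLAzer B/G substrate 2 h RT; fluorescence intensity read.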

[8] = target: Vitamin D3 receptor (Homo sapiens) (UniProt P11473); assay: qHTS assay to identify small molecule antagonists of the vitamin D receptor (VDR) signaling pathway (AID 743223; active means well fitted inhibition curve with a large enough effect in the signal ratio in the repeat runs, not every such curve was filed as active; the % refers to the signal ratio)
Procedure, shortened: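 Antagonist mode uses 1alpha,25-dihydroxyvitamin D3 at 3 nM final as stimulus. VDR-bla cells receive compounds in DMSO, incubate 16 h at 37C, then a beta-lactamase FRET substrate for 2 h at room temperature before fluorescence measurement.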

[9] = qHTS assay to identify small molecule agonists of the vitamin D receptor (VDR) signaling pathway - cell viability counter screen (AID 743224); further: series mostly up to about 63 µM; nearly all actives have a fitted effect of over 50% in size
Procedure, shortened: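 Luminescence from CellTiter-Glo, read after 30 min at room temperature, reports viability of VDR-bla cells treated with compounds for 16 h at 37C in the wells used for the beta-lactamase FRET read.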

[10] = qHTS assay to identify small molecule antagonists of the vitamin D receptor (VDR) signaling pathway - cell viability counter screen (AID 743225); further: nearly all actives have a fitted effect of over 50% in size
Procedure, shortened: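 Read-out: CellTiter-Glo luminescence measured 30 min after reagent addition at room temperature. Cells were VDR-bla HEK 293T exposed 16 h at 37C, 5% CO2, to compound with 3 nM final calcitriol agonist.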

CCCCNC(N)=O
Potency [1]: inactive | outcome [2]: inactive | outcome [3]: inactive | Potency [4]: inactive | outcome [5]: inactive | Potency [6]: inactive | Potency [7]: inactive | Potency [8]: inactive | Potency [9]: inactive | Potency [10]: inactive

CCCCC(CC)COC(=O)CCCCCCCC(=O)OCC(CC)CCCC (configuration not stated)
Potency [1]: inactive | outcome [2]: inactive | outcome [3]: inactive | Potency [4]: inactive | outcome [5]: inactive | Potency [6]: inactive | Potency [9]: inactive | Potency [10]: inactive

O=S(=O)(O)c1cc(S(=O)(=O)O)c2c(N=Nc3ccccc3)c(O)ccc2c1
Potency [1]: inactive | outcome [2]: inactive | outcome [3]: inactive | Potency [4]: inactive | outcome [5]: inactive | Potency [6]: inactive | Potency [7]: inactive | Potency [8]: inactive | Potency [9]: inactive | Potency [10]: inactive

O=c1c(-c2ccc(O)cc2)coc2cc(O)ccc12
Potency [1]: inactive | outcome [2]: inactive | Potency [4]: inactive | outcome [5]: inactive | Potency [6]: inactive | Potency [9]: inactive | Potency [10]: inactive

O=[N+]([O-])c1cccc(Cl)c1
Potency [1]: inactive | outcome [2]: inactive | Potency [4]: inactive | Potency [6]: inactive | Potency [7]: inactive | Potency [8]: inactive | Potency [9]: inactive | Potency [10]: inactive

Oc1ccc(OCc2ccccc2)cc1
Potency [1]: inactive | outcome [2]: inactive | outcome [3]: inactive | Potency [4]: inactive | outcome [5]: inactive | Potency [6]: inactive | Potency [7]: inactive | Potency [8]: inactive | Potency [9]: inactive | Potency [10]: inactive

NCc1cccc(CN)c1
Potency [1]: inactive | outcome [2]: inactive | outcome [3]: inactive | Potency [4]: inactive | outcome [5]: inactive | Potency [6]: inactive | Potency [7]: inactive | Potency [8]: inactive | Potency [9]: inactive | Potency [10]: inactive

CCCCCCOC(C)=O
Potency [1]: inactive | outcome [2]: inactive | outcome [3]: inactive | Potency [4]: inactive and 24.5 µM (active) | outcome [5]: inactive | Potency [6]: inactive | Potency [7]: inactive | Potency [9]: inactive | Potency [10]: inactive

CCCCCC/C=C/CCCCCCCC(=O)O
Potency [1]: inactive | outcome [2]: inactive | outcome [3]: inactive | Potency [4]: inactive | outcome [5]: inactive | Potency [6]: inactive | Potency [8]: inactive | Potency [9]: inactive | Potency [10]: inactive

O=C1O[C@H](CO)[C@@H](O)[C@H](O)[C@H]1O
Potency [1]: inactive | outcome [2]: inactive | outcome [3]: inactive | Potency [4]: inactive | outcome [5]: inactive | Potency [6]: inactive | Potency [7]: inactive | Potency [8]: inactive | Potency [9]: inactive | Potency [10]: inactive

O=C(c1cc(O)c(O)c(O)c1)c1ccc(O)c(O)c1O
Potency [1]: inactive | outcome [2]: inactive | outcome [3]: inactive | Potency [4]: inactive | outcome [5]: inactive | Potency [6]: inactive | Potency [7]: inactive | Potency [8]: inactive | Potency [9]: inactive | Potency [10]: inactive

c1ccc2ccccc2c1
Potency [1]: inactive | outcome [2]: inactive | outcome [3]: inactive | Potency [4]: inactive | outcome [5]: inactive | Potency [6]: inactive | Potency [7]: inactive | Potency [8]: inactive | Potency [9]: inactive | Potency [10]: inactive

O=C(Cl)c1c(Cl)c(Cl)c(C(=O)Cl)c(Cl)c1Cl
Potency [1]: inactive | outcome [2]: inactive | outcome [3]: inactive | Potency [4]: inactive | outcome [5]: inactive | Potency [6]: inactive | Potency [9]: inactive | Potency [10]: inactive

C=CC(=O)OCCCCCCCC(C)C
Potency [1]: inactive | outcome [2]: inactive | outcome [3]: inactive | Potency [4]: inactive | outcome [5]: inactive | Potency [6]: inactive | Potency [7]: inactive | Potency [8]: inactive | Potency [9]: inactive | Potency [10]: inactive

CCC(C)C=O (configuration not stated)
Potency [1]: inactive | outcome [2]: inactive | outcome [3]: inactive | Potency [4]: inactive | outcome [5]: inactive | Potency [6]: inactive | Potency [7]: inactive | Potency [9]: inactive | Potency [10]: inactive

Cc1cc(=O)[nH]c(C(C)C)n1
Potency [1]: inactive | outcome [2]: inactive | outcome [3]: inactive | Potency [4]: inactive | outcome [5]: inactive | Potency [6]: inactive | Potency [7]: inactive | Potency [8]: inactive | Potency [9]: inactive | Potency [10]: inactive

O=S(=O)(O)CCS
Potency [1]: inactive | outcome [2]: inactive | outcome [3]: inactive | Potency [4]: inactive | outcome [5]: inactive | Potency [6]: inactive | Potency [9]: inactive | Potency [10]: inactive

COCC(=O)O
Potency [1]: inactive | outcome [2]: inactive | Potency [4]: inactive | Potency [6]: inactive | Potency [7]: inactive | Potency [8]: inactive | Potency [9]: inactive | Potency [10]: inactive

CNC[C@H](O)[C@@H](O)[C@H](O)[C@H](O)CO
Potency [1]: inactive | outcome [2]: inactive | outcome [3]: inactive | Potency [4]: inactive | outcome [5]: inactive | Potency [6]: inactive | Potency [7]: inactive | Potency [8]: inactive | Potency [9]: inactive | Potency [10]: inactive

CCOC(=O)[C@H](CCc1ccccc1)N[C@@H](C)C(=O)N1Cc2ccccc2C[C@H]1C(=O)O
Potency [1]: inactive | outcome [2]: inactive | outcome [3]: inactive | Potency [4]: inactive | outcome [5]: inactive | Potency [6]: inactive | Potency [7]: inactive | Potency [8]: inactive | Potency [9]: inactive | Potency [10]: inactive

O=Nc1ccc(O)cc1
Potency [1]: inactive | outcome [2]: inactive | outcome [3]: inactive | Potency [4]: inactive | outcome [5]: inactive | Potency [6]: inactive | Potency [9]: inactive | Potency [10]: inactive

c1ccc2[nH]cnc2c1
Potency [1]: inactive | outcome [2]: inactive | outcome [3]: inactive | Potency [4]: inactive | outcome [5]: inactive | Potency [6]: inactive | Potency [7]: inactive | Potency [8]: inactive | Potency [9]: inactive | Potency [10]: inactive

CCCCCCCCCCCCOCC1CO1 (configuration not stated)
Potency [1]: inactive | outcome [2]: inactive | outcome [3]: inactive | Potency [4]: inactive | outcome [5]: inactive | Potency [6]: inactive | Potency [7]: inactive | Potency [9]: inactive | Potency [10]: inactive

CC(C)(CO)COC(=O)C(C)(C)CO
Potency [1]: inactive | outcome [2]: inactive | outcome [3]: inactive | Potency [4]: inactive | outcome [5]: inactive | Potency [6]: inactive | Potency [7]: inactive | Potency [8]: inactive | Potency [9]: inactive | Potency [10]: inactive

O=[N+]([O-])c1cc(N(CCO)CCO)ccc1NCCO
Potency [1]: inactive | outcome [2]: inactive | Potency [4]: inactive | Potency [6]: inactive | Potency [7]: inactive | Potency [8]: inactive | Potency [9]: inactive | Potency [10]: inactive

Cc1ccc(N)c(S(=O)(=O)O)c1
Potency [1]: inactive | outcome [2]: inactive | outcome [3]: inactive | Potency [4]: inactive | outcome [5]: inactive | Potency [6]: inactive | Potency [7]: inactive | Potency [9]: inactive | Potency [10]: inactive

CCCCOCCOCCOC(=O)CCCCC(=O)OCCOCCOCCCC
Potency [1]: inactive | outcome [2]: inactive | outcome [3]: inactive | Potency [4]: inactive | outcome [5]: inactive | Potency [6]: inactive | Potency [7]: inactive | Potency [8]: inactive | Potency [9]: inactive | Potency [10]: inactive

C=C(C)C(=O)OCC(CC)(COC(=O)C(=C)C)COC(=O)C(=C)C
Potency [1]: inactive | outcome [2]: inactive | outcome [3]: inactive | Potency [4]: inactive | outcome [5]: inactive | Potency [6]: inactive | Potency [9]: inactive | Potency [10]: inactive

Clc1ccc(Cl)c(Cl)c1Cl
Potency [1]: inactive | outcome [2]: inactive | outcome [3]: inactive | Potency [4]: inactive | outcome [5]: inactive | Potency [6]: inactive | Potency [7]: inactive | Potency [8]: inactive | Potency [9]: inactive | Potency [10]: inactive

CCCCOCCO
Potency [1]: inactive | outcome [2]: inactive | outcome [3]: inactive | Potency [4]: inactive | outcome [5]: inactive | Potency [6]: inactive | Potency [7]: inactive | Potency [8]: inactive | Potency [9]: inactive | Potency [10]: inactive

OCC1CCCO1 (configuration not stated)
Potency [1]: inactive | outcome [2]: inactive | outcome [3]: inactive | Potency [4]: inactive | outcome [5]: inactive | Potency [6]: inactive | Potency [7]: inactive | Potency [8]: inactive | Potency [9]: inactive | Potency [10]: inactive

CCC(=O)O
Potency [1]: inactive | outcome [2]: inactive | Potency [4]: inactive | Potency [6]: inactive | Potency [7]: inactive | Potency [8]: inactive | Potency [9]: inactive | Potency [10]: inactive

CC[Si](OC(C)=O)(OC(C)=O)OC(C)=O
Potency [1]: inactive | outcome [2]: inactive | Potency [4]: inactive | Potency [6]: inactive | Potency [7]: inactive | Potency [8]: inactive | Potency [9]: inactive | Potency [10]: inactive
